Data taken from PubChem BioAssay AID652010 (The Scripps Research Institute Molecular Screening Center, 2013).
Screen size: about 370,000 compounds; about 4,100 (1.1%) were called active. Only a selection was taken, and actives are over-represented in it overall. Values without a mark were called inactive.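 Rule for the calls: active = inhibition above the mean over all tested compounds plus 3 SD (cut at about 3.6% in these data); inactive = the rest.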

Experiment: relief of DAX-1 repression of SF-1 activity – cell-based, luminescence, SF-1 (NR5A1), full-length DAX-1, primary screen (AID 652010);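 note: 0% = DAX-1 cells with DMSO and 100% = cells lacking DAX-1 with DMSO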
Conditions: HEK293T StAR-luciferase reporter, SF-1/DAX-1 repression relief; at 6.8 µM; stronger effect = higher value

| SMILES | inhibition |
| --- | --- |
| Clc1ccc(C(Cn2ccnc2)OCc2ccsc2Cl)c(Cl)c1 (stereo not given) | -1.62% |
| O=C1[C@@H]2C(c3cccnc3)=NO[C@@H]2C(=O)N1c1ccc(Cl)cc1Cl | -0.39% |
| Cc1c(NC(=O)Nc2cccc([N+](=O)[O-])c2)c(=O)n(-c2ccccc2)n1C | -3.53% |
| COc1cc(C=C(OC(C)=O)c2ccc3c(c2)OCO3)cc(OC)c1OC | -1.67% |
| Cc1ccc2cc(/C=N/Nc3ccc(C(=O)O)cc3)c(Cl)nc2c1 | 4.23% (active) |
| Cc1ccc(Cc2c(-c3ccc(Cl)cc3)nc3c4ccccc4ccn23)cc1 | -0.2% |
| CC(=O)c1ccc(S(=O)(=O)NCC2CCN(C(=O)C(=O)c3cccs3)CC2)cc1 | -0.63% |
| Cc1ccnc(NC(=O)CNC(=O)c2ccccc2)c1 | 6.34% (active) |
| Cc1ccccc1Nc1nc(N)nc(COC(=O)CCC(=O)c2ccc(F)cc2)n1 | 1.74% |
| COc1ccc(-n2c(COc3ccccc3)nnc2SCC(=O)Nc2ccc3c(c2)OCO3)cc1 | -0.36% |
| O=C(NC1CCCC1)C1CSCCS(=O)(=O)N1Cc1ccccc1 (stereo not given) | 0.54% |
| Cc1ccc(-n2c(SCC(=O)Nc3cccc4ccccc34)nnc2-c2ccco2)cc1 | -1.09% |
| CCCOP(=O)(c1ccc(N(C)C)cc1)C(O)c1cc(OC)c(OC)c(OC)c1 (stereo not given) | 0.1% |
| Cc1nc2ccc(C(=O)N3CCN(C(=O)C(C)(C)C)CC3)cc2n1C1CCCC1 | 1.16% |
| CCCc1cc(C(=O)Nc2ccc(C(=O)OC)cc2)cs1 | 7.38% (active) |
| O=C(NC(=S)Nc1ccc(Cl)cc1Cl)C1CC1 | 5.23% (active) |
| Clc1ccc(Nc2ccc3ccccc3n2)cc1 | 2.89% |
| CCn1c2ccccc2c2cc(NC(=O)CSc3nnc(-c4ccccc4)n3-c3ccc(C)cc3)ccc21 | -0.77% |
| O=C(Nc1ccc2nc3n(c(=O)c2c1)CCCC3)c1ccc(Cl)nc1 | -1.19% |
| Cc1ccc(C(=O)Nc2ccn(C)n2)cc1 | 4.06% (active) |
| Nc1nc2c(ncn2[C@@H]2O[C@H](CNS(=O)(=O)N3CCc4ccccc4C3)[C@@H](O)[C@H]2O)c(=O)[nH]1 | -0.84% |
| COc1ccc(N2CCN(CCNS(=O)(=O)c3ccc(C(C)(C)C)cc3)CC2)cc1 | -0.04% |
| COc1ccc(C2CC(c3cccs3)=Nc3ccccc3S2)cc1OC (stereo not given) | 1.16% |
| COc1ccc(C2C(C(C)=O)=C(O)C(=O)N2c2nccs2)cc1 (stereo not given) | 0.43% |

| SMILES | inhibition |
| --- | --- |
| O=c1c2cc([N+](=O)[O-])ccc2nc2n1CCC2 | 0.07% |
| COC(=O)c1c(-c2ccc(OC)cc2)c2c(c3c4cc(OC)ccc4n(S(=O)(=O)c4ccc(F)cc4)c13)C(=O)N(C)C2 | -2.04% |
| COC(=O)C1CN(Cc2cn(Cc3ccc(F)cc3)nn2)CCS(=O)(=O)N1Cc1ccc(Cl)cc1 (stereo not given) | -0.95% |
| COc1ccc(CCNC(=O)COC(=O)Cc2cccc(F)c2)cc1 | 2.2% |
| COP(=O)(O)CNC(=O)OCc1ccccc1 | -0.36% |
| N#Cc1c(NC(=O)C2CCCO2)sc2c1CCCCC2 (stereo not given) | 3.86% (active) |
| COc1ccccc1CCNC(=O)C1CCN(c2nc(C)cc(C)n2)CC1 | -0.06% |
| Fc1ccccc1/C=N/Nc1cc(N2CCCCC2)ncn1 | 3.71% (active) |
| Cn1c(-c2ccco2)nc2cc3ccccc3cc21 | 4.28% (active) |
| C=CCN1C(=O)[C@H](CC(=O)N2CCN(C(=O)OCC)CC2)[C@@]2(C(=O)OCC)CCCC=C12 | -0.21% |
| O=C(NCc1cccs1)c1ccc2c(c1)ncn2C1CCCC1 | 0.35% |
| COC(=O)c1ccccc1-n1cc(COC(=O)NCCc2ccccc2)nn1 | -0.35% |
| Cc1ccc2nc(-c3ccccc3)c(CC3CCCCC3)n2c1 | 3.67% (active) |
| CCOc1ccc(-n2c(SCC(=O)Nc3cc(C)c(NC(=O)c4ccccc4)cc3OC)nnc2-c2cccc(Cl)c2)cc1 | -2.96% |
| COc1ccc(C(=O)C2CCCN(C(=O)c3cc(C)on3)C2)cc1F (stereo not given) | -0.49% |
| COc1cccc(NC(=O)CCc2nnc3ccc(N4CCC(C)CC4)nn23)c1 | -0.5% |
| CCOc1cccc(/C=C/c2ccc3ccccc3n2)c1OC(C)=O | 5.71% (active) |
| CC(C)c1cc(C(=O)N/N=C/c2ccoc2)c(O)c(C(C)C)c1 | -0.83% |
| CNc1ccc([N+](=O)[O-])cc1C(=O)O | 0.42% |
| O=C(CCl)NC1CCCCN(Cc2cccc(C(F)(F)F)c2)C1=O (stereo not given) | -3.93% |
| CC(C)c1ccc(Nc2ncccc2C#N)cc1 | 5.5% (active) |
| O=C(NCCc1ccc(F)cc1)c1ccc2nccnc2c1 | 7.15% (active) |
| NS(=O)(=O)c1ccc(CCNC(=O)c2ccc(Cl)cc2[N+](=O)[O-])cc1 | -0.5% |
| COc1ccc(C(C#N)=C2C=CC(=NO)c3ccccc32)cc1 | 4.3% (active) |

| SMILES | inhibition |
| --- | --- |
| CCCS(=O)(=O)N1CCC(C(=O)NCCc2ccc(OC)c(OC)c2)CC1 | 0.15% |
| CCNC(=O)c1cccc(NC(=O)C2CC(=O)N(CCc3ccccc3)C2)c1 (stereo not given) | 0.37% |
| COc1ccc(CNS(=O)(=O)c2cc(Br)ccc2Br)cc1 | -0.4% |
| O=C(O)c1ccc(N/N=C/c2cn(-c3ccccc3)nc2-c2cccs2)cc1 | 6.23% (active) |
| CC(CCN1CCC(C(O)(c2ccccc2)c2ccccc2)CC1)Oc1ccc(C(F)(F)F)cc1 (stereo not given) | -0.91% |
| CC(C)(C)n1nc2c(c1NC(=O)c1ccc(S(=O)(=O)N3CCCC3)cc1)CS(=O)C2 (stereo not given) | -0.67% |
| Cc1cccc(/C(N)=N/OC(=O)c2ccccc2Cl)c1 | 4.38% (active) |
| C#CCCN([C@H](C(=O)OC)C(C)C)S(=O)(=O)c1ccc(F)cc1Br | -0.77% |
| Cc1ccc(/C=C2\CCn3c2nc2cc(C(=O)O)ccc2c3=O)c(C)c1 | -0.46% |
| O=C1NC(Nc2nc3ccccc3s2)(C(F)(F)F)C(=O)N1C1CCCCC1 (stereo not given) | -1.98% |
| COc1cccc(Nc2nnc(SCC(=O)N3CC(C)OC(C)C3)s2)c1 (stereo not given) | 0.08% |
| CCCCCCNC(=O)O[C@]12C[C@@H](C(=O)OC)[C@@H](C(=O)OC)C[C@@]1(O)CN(S(=O)(=O)c1ccc(C)cc1)C2 | -0.86% |
| CCOc1ccc(-n2c(SCC(=O)Nc3cc(C)c(NC(=O)c4ccccc4)cc3OC)nnc2-c2cccs2)cc1 | -3.08% |
| COc1ccc(-n2c(SCC(=O)Nc3ccc4cn[nH]c4c3)nnc2-c2cccnc2)cc1 | 0.02% |
| O=C(CSc1cccc[n+]1[O-])c1ccc(-c2ccccc2)cc1 | 6.13% (active) |
| O=C(O)C1CC=CCC1C(=O)NCCc1ccccc1 (stereo not given) | -0.12% |
| CC1CN/C(=C\C(=O)c2ccc(Br)cc2)C(=O)N1 (stereo not given) | 4.26% (active) |
| Cn1nc(C(C)(C)C)c(NC(=O)c2sccc2Cl)c1C(C)(C)C | -0.4% |
| O=C(NCCc1cccc(F)c1)C1CCCN(c2nc3ccccc3s2)C1 (stereo not given) | 0.01% |
| CC[C@]1(O)CC2CN(CCc3c([nH]c4ccccc34)[C@@](C(=O)OC)(c3cc4c(cc3OC)N(C=O)[C@H]3[C@@](O)(C(=O)OC)[C@H](OC(C)=O)[C@]5(CC)C=CCN6CC[C@]43[C@@H]65)C2)C1 (stereo not given in full) | 12.9% (active) |
| O=[N+]([O-])c1ccc2nc(-c3ccccn3)[nH]c2c1 | 3.65% (active) |
| O=C(CSc1nc2c(c(=O)[nH]1)CCCC2)N1CCCCC1 | -0.21% |
| Cc1cc(OCCCC(=O)NCCN2C(=O)S/C(=C\c3cccnc3)C2=O)ccc1Cl | -0.22% |
| CCOC(=O)c1ccc(NC(=O)c2ccc(NC(=O)C3CCCO3)cc2)cc1 (stereo not given) | -1.16% |

| SMILES | inhibition |
| --- | --- |
| O=C(Nc1ccc(-n2ccnc2P(=O)(O)c2ccccc2)cc1)c1ccccc1Br | 0.24% |
| O=C(NCC1(N2CCCCC2)CCCCC1)c1cccc(S(=O)(=O)Nc2ccccc2Cl)c1 | 3.28% |
| Cc1ccccc1Nc1nc(N)nc(CSc2nnc3ccccn23)n1 | 0.79% |
| CCC(=O)OCCCN1C(=O)CCC12CCC(c1ccccc1)CC2 (stereo not given) | 0.13% |
| CCC(NC(=O)C1C2C=CC3(CN(Cc4ccccc4)C(=O)C13)O2)c1ccccc1 (stereo not given) | -0.13% |
| O=C(CSc1nnc(-c2ccccn2)n1-c1ccc(Cl)cc1)Nc1ccccc1-c1ccccc1 | -0.72% |
| Cn1nc(-c2ccccc2)c(CSc2cccc(Cl)c2)c1Cl | -0.99% |
| COc1ccc(S(=O)(=O)NCC(=O)NC2CC2)cc1OC | -0.86% |
| O=c1oc(-c2ccccc2NS(=O)(=O)c2ccc(Cl)cc2)nc2ccccc12 | 0.22% |
| C[C@@H](NC(=O)c1ccccc1OCC(=O)Nc1ccc(I)cc1)C(=O)N(C)Cc1ccccc1 | -1.33% |
| COC(=O)[C@]12C[C@H](CC(=O)NCc3ccc(C)o3)C(=O)N(CCC3=CCCCC3)C1=C[C@H](C(C)(C)C)O[C@@H]2C | -0.72% |
| COc1cccc(CNC(=O)CNS(=O)(=O)c2ccc3nc(C)sc3c2)c1OC | -0.3% |
| CSc1ccccc1NC(=O)c1cc(Cl)sc1Cl | -0.22% |
| COc1cc(CO)ccc1OCC(=O)Nc1cccc2ccccc12 | -3.43% |
| COc1ccccc1Cc1c(-c2ccc(F)cc2)nc2ccc(C)cn12 | 4.57% (active) |
| CC(C)(C)c1cnnn1-c1ccc([N+](=O)[O-])cc1 | 0.31% |
| Cc1sc(NC(=O)c2ccc3ncsc3c2)c(C(N)=O)c1C | 10.2% (active) |
| Cc1sc2nc(COC(=O)C(NC(=O)c3ccc(Cl)cc3Cl)C(C)C)[nH]c(=O)c2c1C (stereo not given) | -0.03% |
| CN1CCN(CCNC(=O)Nc2ccccc2[N+](=O)[O-])CC1 | -0.08% |
| S=C(NN=Cc1ccccn1)Nc1ccccn1 | 3.77% (active) |
| COc1ccc(-c2cc(-c3nnc(SCC(=O)Nc4cccc5ccccc45)n3N)[nH]n2)cc1 | -0.22% |
| Cc1c(C=O)n(C)n(-c2ccccc2)c1=O | 0.3% |
| Cc1cc(=O)[nH]c(SCC(=O)Nc2ccc(Cl)cc2C)n1 | 0.86% |
